Compounds with a hit are over-represented: about 2.5% of the library has one in this group of screens.
APE1 inh-1: blocks human APE1 abasic DNA cleavage. P27695. recombinant APE1, TAMRA/BHQ-2 abasic DNA cleavage fluorescence. Potency, µM (top dose mostly 65.8 µM), actives largely listed as inhibitors. 350,000 compounds, 0.35% hits. AID 2517; also: nearly all actives have a fitted effect of over 55% in size
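APE1 at 0.75 nM preincubated 15 min at room temperature with compound. Reaction then started with 50 nM double-stranded THF-abasic substrate labelled with TAMRA/BHQ-2, and 525/598 nm fluorescence read kinetically. Activity taken as third-minus-first read difference, normalized to DMSO and NSC13755 controls.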
L3MBTL1 inh-1: L3MBTL1 (human) inhibition | Q9Y468 | AlphaScreen L3MBTL1–H3K9me1 peptide binding | Potency, µM (titrated, usually from 57.1 µM), usual class: inhibitors | 230,000 compounds, 0.66% hits; also: nearly all actives have a fitted effect of over 60% in size
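L3MBTL1 50 nM + b-AHA-H3(1-15)K9me1 75 nM, 30 min RT; compound added, 30 min RT; streptavidin donor/Ni-chelate acceptor beads 10 ug/mL each final, 30 min RT dark; AlphaScreen read.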
Pol kappa inh-1: blocks human DNA polymerase kappa activity | purified Pol kappa, fluorescent DNA synthesis assay, 10 min | Potency, µM (highest dose often 107 µM), usual class: inhibitors | 400,000 compounds, 0.53% hits | AID 588579
Target sequence (Q9UBT6 whole entry, looked up): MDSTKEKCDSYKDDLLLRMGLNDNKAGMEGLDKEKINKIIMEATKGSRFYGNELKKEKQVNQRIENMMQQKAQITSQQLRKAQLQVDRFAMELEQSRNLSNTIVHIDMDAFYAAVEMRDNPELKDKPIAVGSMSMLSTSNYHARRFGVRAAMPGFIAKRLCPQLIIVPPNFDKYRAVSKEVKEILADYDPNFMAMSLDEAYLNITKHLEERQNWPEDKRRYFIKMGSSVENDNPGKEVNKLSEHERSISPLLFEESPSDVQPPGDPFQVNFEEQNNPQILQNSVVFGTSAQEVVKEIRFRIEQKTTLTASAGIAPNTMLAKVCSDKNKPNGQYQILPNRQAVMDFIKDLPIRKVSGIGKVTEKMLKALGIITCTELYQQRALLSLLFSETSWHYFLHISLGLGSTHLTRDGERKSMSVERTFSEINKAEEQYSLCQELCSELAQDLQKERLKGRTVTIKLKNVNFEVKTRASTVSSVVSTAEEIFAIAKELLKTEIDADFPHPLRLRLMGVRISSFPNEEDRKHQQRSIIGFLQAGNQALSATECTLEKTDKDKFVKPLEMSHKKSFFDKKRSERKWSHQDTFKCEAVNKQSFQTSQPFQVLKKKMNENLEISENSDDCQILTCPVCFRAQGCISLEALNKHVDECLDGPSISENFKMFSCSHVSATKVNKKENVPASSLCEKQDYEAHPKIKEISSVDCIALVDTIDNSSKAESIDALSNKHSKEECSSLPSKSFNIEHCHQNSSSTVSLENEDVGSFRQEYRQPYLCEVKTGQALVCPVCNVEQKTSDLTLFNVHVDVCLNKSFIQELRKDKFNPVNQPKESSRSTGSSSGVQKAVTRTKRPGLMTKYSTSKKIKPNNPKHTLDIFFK
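Pol kappa 10 nM + cpd, 15 min RT; start w/ substrate 50 nM final; fluorescence kinetic read, 0 and 10 min. Neg ctrl: buffer, no enzyme.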
Pol eta inh-1: DNA polymerase eta (human) inhibition; 390,000 compounds, 1.2% hits; recombinant Pol eta, fluorescent DNA replication assay; Potency, µM (series often up to 114 µM), most hits filed as inhibitors; Q9Y253
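Pol eta (10 nM) was preincubated with compounds for 15 min at room temperature, after which fluorescent replication substrate (50 nM final) was added to start the reaction. Fluorescence was read kinetically at 0 and 10 min.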
POLI inh: DNA polymerase iota (human) inhibition; 390,000 compounds, 1% hits; Q9UNA4; AID 588590; Potency, µM (doses to about 115 µM), actives largely listed as inhibitors; Pol iota fluorescent replication assay, 10 min
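Pol iota at 10 nM preincubated 15 min with compounds at room temperature; reaction started with fluorescent substrate, 50 nM final. Fluorescence read kinetically at 0 and 10 min; buffer-only wells as negative control.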
Pol beta inh-1: inhibitors of human DNA polymerase beta. P06746. Pol beta primer extension/strand displacement, fluorescence kinetic. Potency, µM (titrated, usually from 114 µM), most hits filed as inhibitors. 340,000 compounds, 1.3% hits. AID 485314
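Curves were derived by four-parameter Hill fits of normalized qHTS data. The kinetic fluorescent primer-extension read was taken at 0 and 10 min after 50 nM substrate, following a 15 min room-temperature preincubation of 10 nM enzyme with compounds.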
DNA dye displace: counter-screen for APE1 inhibitors: DNA dye displacement. shares compounds with APE1 inh-1. DNA fluorescent dye displacement counterscreen, fluorescence. Potency, µM (highest dose often 28.5 µM), hits mostly inhibitors. 480 compounds, 7% hits. AID 2564;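 also: loss of thiazole orange fluorescence as the dye is displaced from duplex DNA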
Endo IV inh: Endo IV (E. coli) inhibition counter-screen; shares compounds with APE1 inh-1; E. coli Endo IV, fluorogenic AP-site DNA cleavage; Potency, µM (titrated, usually from 27.1 µM), usual class: inhibitors; 560 compounds, 4% hits; AID 2565
APE1 inh-2: confirmation of inhibitors of human APE1 endonuclease. AID 2572. Potency, µM (series often up to 57.1 µM), usual class: inhibitors. 750 compounds, 44% hits. purified APE1, fluorogenic abasic-site DNA cleavage. shares compounds with APE1 inh-1; also: nearly all actives have a fitted effect of over 30% in size
APE1 FP inh: compounds that displace a DNA probe from human APE1; shares compounds with APE1 inh-1; APE1 binding to TAMRA-labelled double-stranded DNA, fluorescence polarization displacement; Potency, µM (top dose mostly 28.5 µM), most hits filed as inhibitors; 480 compounds, 7% hits
Pol beta inh-2: Validate hits inhibiting human DNA polymerase beta. shares compounds with Pol beta inh-1. Pol beta primer extension/strand displacement, fluorescence kinetic. 250 compounds, 87% hits. AID 540280. Potency, µM, hits mostly inhibitors; calls by dose curve
Klenow counter: counter-screen for DNA polymerase beta inhibitors: Klenow fragment inhibition; shares compounds with Pol beta inh-1; Klenow exo- polymerase counter-screen, fluorescent DNA substrate; activity change, negative = inhibition, % at 57.1 µM; 250 tested, under 10 active
HIV RT counter: inhibits HIV-1 reverse transcriptase in counter-screen; shares compounds with Pol beta inh-1; HIV-1 RT polymerase activity, counter-screen; activity % (negative = inhibition, positive = activation), % at 57.1 µM; 250 tested, under 10 active
POLB valid: validation of human DNA polymerase beta inhibitors; shares compounds with Pol beta inh-1; radiolabeled primer extension gel assay, phosphorimager; 110 compounds, 91% hits; inhibition, % at 10 µM; AID 540325;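 active = inhibition at 10 µM of 30% or more; inconclusive = no clear call, values can overlap the other calls; inactive = inhibition at 10 µM under 30%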
L3MBTL1 inh-2: validation of human L3MBTL1 methyl-lysine binding inhibitors; AID 540279; Potency, µM, most hits filed as inhibitors; L3MBTL1 methyl-lysine binding inhibition, biochemical qHTS; shares compounds with L3MBTL1 inh-1; 500 compounds, 91% hits; also: nearly all actives have a fitted effect of over 70% in size
L3MBTL1 ctr: counter-screen for L3MBTL1 inhibitors: AlphaScreen signal interference. shares compounds with L3MBTL1 inh-1. AlphaScreen counterscreen, signal inhibition. Potency, µM (series often up to 57.1 µM), usual class: inhibitors. 500 tested, under 10 active
Pol iota confirm: Human Pol iota inhibitor confirmatory assay. shares compounds with Pol kappa inh-1. Pol iota primer extension, TAMRA/BHQ fluorescence. Potency, µM, most hits filed as inhibitors. 1,500 compounds, 77% hits. AID 720496
Pol kappa inh-2: confirmation of human DNA polymerase kappa inhibitors. shares compounds with Pol eta inh-1. purified Pol-kappa, fluorescent strand-displacement substrate. Potency, µM, most hits filed as inhibitors. 920 compounds, 76% hits. AID 720501
Pol eta inh-2: confirmation of human DNA polymerase eta inhibitors. shares compounds with Pol eta inh-1. Pol eta primer extension, TAMRA/BHQ fluorescence, 10 min. Potency, µM, most hits filed as inhibitors. 2,600 compounds, 64% hits
Numbers stand for hits; i = inactive; ? = inconclusive; nt = not tested or not shown; ! = not active in a repeat. Unless noted, calls follow the shape of the dose curve; as a rule, active = well fitted curve in the direction sought with a large enough effect; inconclusive = small, poorly fitted or top-dose-only effect, or another doubt; inactive = no such curve, though single readings can be large; an effect the other way counts as inactive or inconclusive.

SMILES	APE1 inh-1	L3MBTL1 inh-1	Pol kappa inh-1	Pol eta inh-1	POLI inh	Pol beta inh-1	DNA dye displace	Endo IV inh	APE1 inh-2	APE1 FP inh	Pol iota confirm	Pol eta inh-2	others
N#CC1=C2SCN(Cc3ccccc3)CN2C(=O)CC1c1cccs1 (stereo not drawn)	i	i	i	i	?	?	nt	nt	nt	nt	nt	nt
COc1ccc(N2CCN(C(=O)c3cc(=O)c4cc(C)ccc4o3)CC2)cc1	i	nt	i	i	i	i	nt	nt	nt	nt	nt	nt
Cc1ccc(C(=O)O)cc1-c1ccc(/C=C2\SC(=O)N(CC(=O)Nc3ccccc3)C2=O)o1	?	?	?	18µM	?	?	nt	nt	40µM	nt	42	48
Cc1ccc(C)c(C(=O)COC(=O)c2c(-c3ccccc3)noc2C)c1	i	i	i	i	i	nt	nt	nt	nt	nt	nt	nt
COc1cccc(Cn2cnc3c(cnn3C(C)(C)C)c2=O)c1	i	nt	i	nt	i	nt	nt	nt	nt	nt	nt	nt
Cc1ccc(CN2C(=O)N/C(=C\c3ccc(-c4ccc(C(=O)O)cc4C)o3)C2=O)cc1	16µM	?	79µM	18µM	i	20µM	?	i	?	i	21	27
C=CCc1cccc2cc(C(=O)Nc3ccc(S(=O)(=O)Nc4nnc(CC)s4)cc3)c(=O)oc12	?	i	i	10µM	8.9µM	i	nt	nt	40µM	nt	?	30	Pol kappa inh-2=38
CN1c2ccccc2C(C)(C)C12C=Cc1cc(O)ccc1O2 (stereo not drawn)	i	i	i	i	i	i	nt	nt	nt	nt	nt	nt
O=C(CSc1nnc(SCc2ccccc2)s1)N/N=C/C=C\c1ccco1	18µM	13µM	28µM	20µM	?	7.1µM	13µM	i	13µM	?	42	43
CCN(CC)c1ccc(Nc2nc(N3CCOCC3)c3ccccc3n2)cc1	i	nt	i	i	?	i	nt	nt	nt	nt	nt	nt
Cc1ccc(S(=O)(=O)Nc2csc(C)c2C(=O)O)cc1	11µM	7.9µM	i	18µM	?	8.9µM	i	i	?	?	67	48
COc1ccc2nc(C)cc(SCC(=O)N/N=C/c3ccc(O)c(O)c3)c2c1	?	i	28µM	4.5µM	16µM	2.2µM	?	i	7.9µM	i	?	24
COc1ccc(NC(=O)c2cc3c(=O)n(Cc4ccco4)ccc3nc2C)cc1	nt	nt	i	i	i	i	nt	nt	nt	nt	nt	nt
CCC1(CC)NC(=O)N(CC(=O)Nc2sc3c(c2C(N)=O)CCC3)C1=O	18µM	nt	?	25µM	13µM	16µM	i	?	?	?	nt	?	Pol beta inh-2=28;Klenow counter=i;HIV RT counter=i;POLB valid=95
COc1cccc2c1C(=O)c1c(O)c3c(c(O)c1C2=O)C[C@@](O)(C(C)=O)C[C@@H]3O[C@H]1C[C@H](N)[C@H](O)[C@H](C)O1	25µM!	i	5.6µM	i	35µM	28µM	i	nt	10µM	2µM	17	67	Pol kappa inh-2=?
CCN(c1ccccc1)S(=O)(=O)c1ccc(F)c(C(=O)Nc2ccc(C)cc2)c1	nt	nt	i	i	i	i	nt	nt	nt	nt	nt	nt
COC(=O)c1ccccc1NC(=O)c1noc2c1CCC2	?	28µM	?	20µM	20µM	10µM	?	i	11µM	?	38	30	Pol beta inh-2=32;Klenow counter=i;HIV RT counter=i;POLB valid=73;L3MBTL1 inh-2=9.5;L3MBTL1 ctr=i
CC(=O)c1cc(-c2ccccc2)n(CCC(=O)NC(C)c2ccccc2)c1C (stereo not drawn)	nt	nt	i	i	i	i	nt	nt	nt	nt	nt	nt
O=c1cc(-c2ccccc2)oc2cc(O)c(O)c(O)c12	5.6µM	16µM	20µM	3.2µM	?	nt	1µM	i	0.63µM	i	?	15
CN(Cc1nc(-c2ccc(Cl)cc2)no1)C(=O)c1ccc2c(c1)OCO2	i	i	i	i	i	nt	nt	nt	nt	nt	nt	nt
Cc1ccc(C(=O)Oc2coc(CSc3nnc(NC(=O)C4CC4)s3)cc2=O)cc1	i	i	i	?	?	i	nt	nt	nt	nt	nt	nt
CC1=NN(c2ccc(C(=O)O)cc2)C(=O)/C1=C/c1ccc(-c2ccccc2F)o1	i	nt	nt	nt	nt	i	nt	nt	nt	nt	nt	nt
CCCN1CNc2c(c(=O)[nH]c(=S)n2CCc2ccc(OC)cc2OC)C1	nt	nt	i	nt	i	nt	nt	nt	nt	nt	nt	nt
CN(CC(=O)NC(=O)NCc1ccco1)Cc1nc2ccccc2c(=O)[nH]1	20µM	?	?	?	25µM	20µM	?	i	?	?	60	?	Pol beta inh-2=35;Klenow counter=i;HIV RT counter=i;POLB valid=83
